Screening results: PubChem, Buhrlage Lab, Dana-Farber Cancer Institute and Novartis Institutes for BioMedical Research (Cambridge, Mass)
Only some compounds are listed: those with a hit (about 11% of all), similar ones and a draw of the others.
OTUD3 inh – human OTUD3 deubiquitinase inhibition | Q5T2D3 | purified OTUD3, Ub-rhodamine fluorescence, 2 h | inhibition, % at 25 µM | 47,000 tested, 0.7% active | AID 1645858
Target sequence (Q5T2D3 whole entry, looked up): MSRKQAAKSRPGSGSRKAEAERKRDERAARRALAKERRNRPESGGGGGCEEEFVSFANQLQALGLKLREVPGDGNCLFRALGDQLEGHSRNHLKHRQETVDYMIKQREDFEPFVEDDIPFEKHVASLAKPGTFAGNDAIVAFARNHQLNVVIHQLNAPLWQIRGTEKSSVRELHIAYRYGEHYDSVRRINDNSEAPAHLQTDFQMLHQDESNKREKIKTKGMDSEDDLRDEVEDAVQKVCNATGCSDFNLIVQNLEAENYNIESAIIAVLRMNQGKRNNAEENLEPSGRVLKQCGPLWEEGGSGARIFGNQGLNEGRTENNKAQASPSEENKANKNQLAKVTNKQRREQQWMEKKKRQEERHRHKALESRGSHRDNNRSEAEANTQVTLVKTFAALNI
USP28 inh – inhibitors of human USP28 deubiquitinase; purified USP28, Ub-rhodamine cleavage fluorescence, 30 min; inhibition, % at 25 µM; 47,000 tested, 3% active; AID 1645857
USP17 inh – inhibitors of human USP17 deubiquitinase; purified USP17, Ub-rhodamine cleavage fluorescence, 3 h; inhibition, % at 50 µM; 47,000 tested, 6.5% active; AID 1645855
USP30 inh – human USP30 deubiquitinase inhibition; purified USP30, Ub-rhodamine cleavage fluorescence; 47,000 tested, 5.3% active; inhibition, % at 25 µM
* marks the source's active call; other numbers are inactive results; . = no result shown. No stated cut-off is given here; in the data, active means inhibition above about 30%; inactive means the rest.

SMILES | OTUD3 inh | USP28 inh | USP17 inh | USP30 inh
Cc1ccccc1CNC(=O)c1ccc(-c2ccc(N3CCCC3)nn2)cc1 | -13 | 4 | 48* | -3
Cc1cccc(OCCCSc2nc3ccccc3[nH]2)c1 | 16 | 45* | 19 | 27
Cc1ccc(C)c(N2CCN(C(=O)c3ccc(-c4cncnc4)nc3)CC2)c1 | 5 | 1 | 5 | 9
Cn1ncc2c(Nc3ccc(Cl)cc3)nc(NCCc3ccccc3)nc21 | -7 | 6 | 36* | 42*
CCN1CCn2c(C)cnc2C12CCN(C(=O)c1ccc(OC)cc1)CC2 | -4 | -11 | 1 | -2
O=C(Nc1ccc2c(c1)OCO2)c1ccc(CN2CCc3ccccc3C2)cc1 | 0 | 31* | 29 | 1
COc1cccc(CNC(=O)c2cc3cccc4c3n2CCS4)c1 | -16 | -5 | -25 | -154
COc1ccccc1-c1nnc2sc(COc3cccc(C)c3)nn12 | 18 | 25 | 17 | 42*
N#Cc1ccccc1OCC(=O)NCc1ccc2c(c1)OCO2 | -12 | -11 | -13 | -20
CCOc1ccc(CCNC(=O)c2ccc3c(c2)N(CC)C(=O)c2ccccc2S3)cc1OCC | 2 | 60* | 0 | -2
O=C1N[C@H](Cc2c[nH]c3ccccc23)C(=O)N[C@H]1Cc1c[nH]c2ccccc12 | 10 | 12 | 22 | 36*
Cc1cc(=O)n(CC(=O)Nc2ccc(F)cc2)c(Nc2ccc(F)cc2)n1 | -4 | 2 | -4 | 1
Cc1c(-c2ccccc2)sc(NC(=O)c2cccc([N+](=O)[O-])c2)c1C#N | 9 | -3 | 15 | 8
CC(C)=CCc1c2c(c3occ(-c4ccc(O)c(O)c4)c(=O)c3c1O)C=CC(C)(C)O2 | 81* | 69* | 86* | 79*
O=C(Cn1cc(-c2nnco2)c2ccccc21)NC1CCCCCC1 | 2 | -6 | 38* | -9
O=C(Cn1nnc2ccccc21)Nc1nc2ccccc2s1 | 8 | . | 14 | .
CC1O[C@@H](c2ccc3c(c2O)C(=O)C2=C(C3=O)[C@@]3(O)C(=O)C(O)[C@](C)(O)C[C@@]3(O)C=C2)CC[C@@H]1OC(=O)/C=C/C=C/C=C/[C@@H]1O[C@@](C)(C(=O)O)O[C@H]1C (some centres not stated) | 46* | 48* | 48* | -106
O=C(COC(=O)c1ccc(NS(=O)(=O)c2ccc(F)c(F)c2)cc1)Nc1ccc(OCc2ccccc2)cc1 | 5 | -5 | 7 | 1
Cc1nc(C(=O)NC2(O)C(=O)c3ccccc3C2=O)cs1 | 5 | 22 | 94* | 35*
CCn1cc2c(n1)c(=O)n(Cc1ccccc1)c(=O)n2CC(=O)NCc1ccc(C)cc1 | 35* | 27 | 56* | 90*
CCN(c1ccc(NC(=O)CN2C(=O)NC3(CCCCC3)C2=O)cc1)C(C)C | -1 | 0 | 0 | 4
COc1cc(OC)c2c(=O)cc(-c3ccccc3)oc2c1 | -6 | 1 | -3 | -3
Cc1cccc(-c2noc(CCn3c(=O)[nH]c4ccccc4c3=O)n2)c1 | 5 | 30* | 61* | 18
COc1ccccc1NC(=O)c1nc(-c2cn(-c3ccc(F)cc3)nn2)no1 | -7 | -11 | . | -3
NC(=O)C1=C[C@H]2C3C=C[C@@]2(O)C(=O)OC3O1 | -8 | -1 | 1 | 0
SMILES | OTUD3 inh | USP28 inh | USP17 inh | USP30 inh
O=C(Nc1ccccc1Cl)c1csc(Cc2c(Cl)cccc2Cl)n1 | 20 | 10 | 37* | 48*
Cc1ccc(S(=O)(=O)N2CC(C(=O)NC3CCCCC3)C3(CCOCC3)C2)cc1 (configuration not stated) | 18 | 16 | 16 | 31*
CCCC(=O)N(Cc1ccccc1)c1nnc(C23CC4CC(CC(C4)C2)C3)s1 | 10 | 12 | 8 | 12
Cc1cc(-c2cnc(N(C)C)nc2-c2ccc(CNC(=O)Cc3ccc(F)cc3)cc2)on1 | 17 | 16 | 64* | 23
COc1ccc(-c2cc(-c3ccc(O)cc3)nc(N)c2C#N)cc1OC | 20 | 73* | 46* | 50*
CNC(=O)c1cc2nc(N(C)C)n(-c3ccc(OC)cc3)c2s1 | 12 | 20 | 46* | 8
O=C(NC1CCS(=O)(=O)C1)c1ccc(N2CCC(Cc3ccccc3)CC2)nn1 (configuration not stated) | 2 | 5 | 53* | 23
CO[C@@H]1C[C@@H](C[C@H]2CC[C@H](C)[C@H]([C@@H](C)C(=O)O)O2)O[C@]2(O[C@](C)([C@H]3CC[C@@](C)([C@@H]4O[C@@H]([C@H]5O[C@](C)(O)[C@H](C)C[C@@H]5C)C[C@@H]4C)O3)C[C@H]2C)[C@@H]1C | 15 | 5 | 16 | 34*
Cc1ccc2c(c1)NC(=O)C(CC(=O)Nc1ccccc1C)CO2 (configuration not stated) | 8 | 1 | 4 | 20
COc1cccc(NC(=O)CN2C(=O)C3CCCC3=Nc3ccccc32)c1 (configuration not stated) | 8 | 13 | 16 | 9
O=C(Cn1cccc1-c1nc(-c2ccccc2)cs1)N1CCOCC1 | -4 | 18 | 74* | 26
Cn1c(SCC(=O)Nc2ccc(N3CCOCC3)cc2)nnc1-c1ccco1 | 15 | 14 | 9 | 9
CCc1ccc(NC(=O)Cn2c(C)cc(=O)n3nc(C(F)(F)F)nc23)cc1 | -2 | -3 | 4 | 3
CC(C)C(=O)N1CCc2cc(-c3csc(NC(=O)CN4CCc5ccccc5C4)n3)ccc21 | -33 | -27 | 23 | -106
COc1ccc(C(C)=O)cc1CN1C(=O)NC2(CCCc3ccccc32)C1=O (configuration not stated) | 6 | 8 | 7 | 15
CCc1cc(OCC(=O)NC(c2ccccc2)c2ccccc2)ccc1Cl | 6 | 4 | 19 | 8
COc1ccc(S(=O)(=O)Nc2cncc(C(=O)N3CCN(Cc4ccccc4)CC3)c2)cc1 | -8 | -18 | -16 | -29
Cc1nn(C2CCS(=O)(=O)C2)c(C)c1N1CCN(S(=O)(=O)C2CCCCC2)CC1 (configuration not stated) | 14 | 4 | 10 | 5
Clc1ccc(Cn2c(NCc3ccccc3Cl)nc3ccccc32)cc1 | 9 | 15 | 6 | 34*
O=C(Nc1nc2cc3c(cc2s1)OCCO3)C1CCCCC1 | 7 | 22 | 11 | 13
CC(=O)Nc1cccc(NC(=O)c2sc3nc(-c4ccccc4)cn3c2C)c1 | 0 | . | 47* | .
Cc1nc2ccccn2c1CC(=O)Nc1cccc(C2CCc3nncn3C2)c1 (configuration not stated) | 7 | 11 | 0 | 12
CC(=O)N1c2ccc(S(=O)(=O)N3CCC(C(=O)N4CCc5ccccc5C4)CC3)cc2CC1C (configuration not stated) | -1 | 5 | -2 | 1
Cc1cccc(N2CCn3c2nc2c3c(=O)n(CCN3CCOCC3)c(=O)n2C)c1 | 14 | 12 | 5 | 38*
CC1CCN(C(=O)c2[nH]nc3c2CCc2ccccc2-3)CC1 | 0 | 1 | -3 | -18
CC1(C)C(=O)CC[C@@]2(C)C1CC[C@]1(C)C2CC[C@@H]2[C@H]3[C@H]4OC[C@@]3(CCC4(C)C)CC[C@]21C (some centres not stated) | 9 | 4 | 13 | 31*
Cc1ccc(N2CC(c3nc(-c4ccc5oc(C)nc5c4)no3)CC2=O)cc1 (configuration not stated) | -4 | -1 | 3 | 0
